# According to the supplement of paper PMC8728848:
# About 410 targets per protein were measured; listed, in parts, are those with the strongest signals and a random draw of the rest.
# How the values were obtained:
# Assay in all cases: glycan array binding signal (z-score within array); higher = stronger binding
# Details in all cases: glycan notation: IUPAC condensed, linker removed
# [1] = target: Fuc(a1-2)Gal(b1-3)GalNAc(b1-3)Gal
# How it was run: (§1)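 Glycan array data came from 3228 arrays in the Consortium for Functional Glycomics database, and only arrays with an available protein sequence were kept. Glycan names were put into IUPAC-condensed notation, and columns mapping to the same glycan were averaged. The binding signal is a within-array Z-score, averaged across arrays of one protein sequence run at different concentrations or buffers and across linkers. A negative Z-score can be read as non-binding.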
# [2] = target: Fuc(a1-2)Gal(b1-4)Glc
# How it was run: as §1
# [3] = target: Fuc(a1-2)Gal(b1-4)GlcNAc(b1-3)GalNAc
# How it was run: as §1
# [4] = target: Fuc(a1-2)Gal(b1-4)GlcNAc(b1-6)GalNAc
# How it was run: as §1
# [5] = target: Fuc(a1-2)Gal6S(b1-3)GlcNAc6S
# How it was run: as §1
# [6] = target: Fuc(a1-2)[Gal(a1-3)]Gal(b1-4)GlcNAc
# How it was run: as §1
# [7] = target: Fuc(a1-2)[Gal(a1-3)]Gal(b1-4)GlcNAc(b1-2)Man(a1-3)[Fuc(a1-2)[Gal(a1-3)]Gal(b1-4)GlcNAc(b1-2)Man(a1-6)]Man(b1-4)GlcNAc(b1-4)[Fuc(a1-6)]GlcNAc
# How it was run: as §1
# [8] = target: Fuc(a1-2)[GalNAc(a1-3)]Gal(b1-3)GalNAc(a1-3)[Fuc(a1-2)]Gal(b1-4)GlcNAc
# How it was run: as §1
# [9] = target: Fuc(a1-2)[GalNAc(a1-3)]Gal(b1-3)GlcNAc(b1-2)Man(a1-3)[Fuc(a1-2)[GalNAc(a1-3)]Gal(b1-3)GlcNAc(b1-2)Man(a1-6)]Man(b1-4)GlcNAc(b1-4)[Fuc(a1-6)]GlcNAc
# How it was run: as §1
# [10] = target: Fuc(a1-2)[GalNAc(a1-3)]Gal(b1-4)GlcNAc(b1-6)GalNAc
# How it was run: as §1
# [11] = target: Fuc(a1-2)[GalNAc(a1-3)]Gal(b1-4)[Fuc(a1-3)]GlcNAc
# How it was run: as §1
# [12] = target: Fuc(a1-2)[GalNAc(a1-4)]Gal(b1-4)GlcNAc
# How it was run: as §1
# [13] = target: Fuc(a1-2)[GalNAc(b1-3)]Gal
# How it was run: as §1
# [14] = target: Fuc(a1-3)[Gal(b1-4)]GlcNAc(b1-2)Man(a1-3)[Fuc(a1-3)[Gal(b1-4)]GlcNAc(b1-2)Man(a1-6)]Man(b1-4)GlcNAc(b1-4)[Fuc(a1-6)]GlcNAc
# How it was run: as §1
# [15] = target: Gal(a1-3)Gal(b1-3)GlcNAc
# How it was run: as §1
# [16] = target: Gal(a1-3)Gal(b1-3)GlcNAc(b1-2)Man(a1-3)[Gal(a1-3)Gal(b1-3)GlcNAc(b1-2)Man(a1-6)]Man(b1-4)GlcNAc(b1-4)GlcNAc
# How it was run: as §1
# [17] = target: Gal(a1-3)Gal(b1-3)GlcNAc(b1-6)GalNAc
# How it was run: as §1
# [18] = target: Gal(a1-3)Gal(b1-4)GlcNAc(b1-6)GalNAc
# How it was run: as §1
# [19] = target: Gal(b1-3)GlcNAc(b1-6)GalNAc
# How it was run: as §1
# [20] = target: Gal(b1-3)GlcNAc(b1-6)[Gal(b1-3)]GalNAc
# How it was run: as §1
# [21] = target: Gal(b1-3)[Fuc(a1-4)]GlcNAc
# How it was run: as §1
# [22] = target: Gal6S(b1-3)GlcNAc6S
# How it was run: as §1
# [23] = target: GalNAc(a1-3)Gal
# How it was run: as §1
# [24] = target: GalNAc(b1-3)Gal
# How it was run: as §1
# [25] = target: GalNAc(b1-3)Gal(a1-6)Gal(b1-4)Glc
# How it was run: as §1
# [26] = target: GalNAc(b1-3)GlcNAc
# How it was run: as §1
# [27] = target: GalNAc(b1-4)GlcNAc(b1-2)Man(a1-3)[GalNAc(b1-4)GlcNAc(b1-2)Man(a1-6)]Man(b1-4)GlcNAc(b1-4)GlcNAc
# How it was run: as §1
# [28] = target: GalNAc6S(b1-4)GlcNAc
# How it was run: as §1
# [29] = target: GlcNAc(a1-4)Gal(b1-4)GlcNAc(b1-3)Gal(b1-4)GlcNAc
# How it was run: as §1
# [30] = target: GlcNAc(b1-2)[GlcNAc(b1-4)]Man(a1-3)[GlcNAc(b1-4)][GlcNAc(b1-2)[GlcNAc(b1-6)]Man(a1-6)]Man(b1-4)GlcNAc(b1-4)[Fuc(a1-6)]GlcNAc
# How it was run: as §1
# [31] = target: Kdn(a2-6)Gal(b1-4)GlcNAc
# How it was run: as §1
# [32] = target: Man(a1-2)Man(a1-2)Man(a1-6)[Man(a1-3)]Man
# How it was run: as §1
# [33] = target: Man(a1-2)Man(a1-3)[Man(a1-2)Man(a1-6)]Man
# How it was run: as §1
# [34] = target: Man(a1-3)[Man(a1-6)]Man(a1-6)[Man(a1-3)]Man
# How it was run: as §1
# [35] = target: Man(a1-3)[Man(a1-6)]Man(b1-4)GlcNAc(b1-4)GlcNAc
# How it was run: as §1
# [36] = target: Neu5Ac(a2-3)Gal(b1-3)GlcNAc(b1-4)Gal(b1-4)Glc
# How it was run: as §1
# [37] = target: Neu5Ac(a2-3)Gal(b1-4)GlcNAc(b1-3)Gal(b1-4)GlcNAc(b1-3)Gal(b1-4)GlcNAc(b1-2)Man(a1-3)[Neu5Ac(a2-3)Gal(b1-4)GlcNAc(b1-3)Gal(b1-4)GlcNAc(b1-3)Gal(b1-4)GlcNAc(b1-2)Man(a1-6)]GalNAc
# How it was run: as §1
# [38] = target: Neu5Ac(a2-3)Gal(b1-4)GlcNAc(b1-3)[Neu5Ac(a2-3)Gal(b1-4)GlcNAc(b1-6)]GalNAc
# How it was run: as §1
# [39] = target: Neu5Ac(a2-6)Gal(b1-4)GlcNAc(b1-2)Man(a1-6)[Gal(b1-4)GlcNAc(b1-2)Man(a1-3)]Man(b1-4)GlcNAc(b1-4)GlcNAc
# How it was run: as §1
# [40] = target: Neu5Ac(a2-8)Neu5Ac(a2-8)Neu5Ac(a2-3)Gal(b1-4)Glc
# How it was run: as §1
# [41] = target: Neu5Gc(a2-8)Neu5Gc(a2-3)Gal(b1-4)GlcNAc(b1-3)Gal(b1-4)GlcNAc
# How it was run: as §1
binder,measurement,setting,value
Cohesin-hDECTIN-1 (Homo sapiens) (protein) LDITSHHHHHHDDLDAVRIKVDTVNAKPGDTVRIPVRFSGIPSKGIANCDFVYSYDPNVLEIIEIEPGDIIVDPNPDKSFDTAVYPDRKIIVFLFAEDSGTGAYAITKDGVFATIVAKVKEGAPNGLSVIKFVEVGGFANNDLVEQKTQFFDGGVNVGDTTEPATPTTPVTTPTTTDDLDAASSSPCPPNWIIYEKSCYLFSMSLNSWDGSKRQCWQLGSNLLKIDSSNELGFIVKQVSSQPDNSFWIGLSRPQTEVPWLWEDGSTFSSNLFQIRTTATQENPSPNCVWIHVSVIYDQLCSVPSYSICEKKFM,glycan array binding signal (z-score),[1],1.86
same,glycan array binding signal (z-score),[2],-0.162
same,glycan array binding signal (z-score),[3],-0.382
same,glycan array binding signal (z-score),[4],2.93
same,glycan array binding signal (z-score),[5],0.18
same,glycan array binding signal (z-score),[6],-0.206
same,glycan array binding signal (z-score),[7],-0.435
same,glycan array binding signal (z-score),[8],-0.177
same,glycan array binding signal (z-score),[9],-0.305
same,glycan array binding signal (z-score),[10],6.29
same,glycan array binding signal (z-score),[11],-0.149
same,glycan array binding signal (z-score),[12],4.25
same,glycan array binding signal (z-score),[13],4.83
same,glycan array binding signal (z-score),[14],-0.51
same,glycan array binding signal (z-score),[15],4.04
same,glycan array binding signal (z-score),[16],0.993
same,glycan array binding signal (z-score),[17],7.58
same,glycan array binding signal (z-score),[18],5.86
same,glycan array binding signal (z-score),[19],6.01
same,glycan array binding signal (z-score),[20],-0.299
same,glycan array binding signal (z-score),[21],-0.306
same,glycan array binding signal (z-score),[22],1.2
same,glycan array binding signal (z-score),[23],2.65
same,glycan array binding signal (z-score),[24],5.2
same,glycan array binding signal (z-score),[25],4.68
same,glycan array binding signal (z-score),[26],3.33
same,glycan array binding signal (z-score),[27],0.004
same,glycan array binding signal (z-score),[28],4.98
same,glycan array binding signal (z-score),[29],-0.476
same,glycan array binding signal (z-score),[30],-0.586
same,glycan array binding signal (z-score),[31],-0.471
same,glycan array binding signal (z-score),[32],-0.33
same,glycan array binding signal (z-score),[33],-0.432
same,glycan array binding signal (z-score),[34],-0.272
same,glycan array binding signal (z-score),[35],-0.44
same,glycan array binding signal (z-score),[36],-0.22
same,glycan array binding signal (z-score),[37],-0.295
same,glycan array binding signal (z-score),[38],-0.163
same,glycan array binding signal (z-score),[39],-0.561
same,glycan array binding signal (z-score),[40],-0.569
same,glycan array binding signal (z-score),[41],-0.091
